# Experimental data: PubChem BioAssay
# Test: probe aNOTCH2 binding on compound microarray – biochemical, small-molecule microarray, 635/667 nm fluorescence, primary screen (AID 1121);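 also: score merges feature fluorescence read at 667 nm with its signal to noise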
# Settings: higher = more signal
row,Compound,composite z-score
1,CC(C)N1CC=CC23O[C@@H]4C=CCOC(=O)[C@@H]4[C@H]2C(=O)N(CCCCCO)[C@@H]3C1=O (stereo not given in full),-0.153
2,[N-]=[N+]=Nc1ccccc1C[C@@]1(C(=O)N2CCCCC2)N=C(c2ccc(OCCCO)cc2)O[C@@H]1c1ccccc1,0.111
3,OCC1C=C(/C=C/c2ccccc2)CN1Cc1ccccc1Br (stereo not given),-0.0877
4,C=CC[C@@]1(C(=O)N2CCCCC2)N=C(c2ccc(OCCCO)cc2)O[C@@H]1c1ccccc1N=[N+]=[N-],0.0497
5,CO[C@H]1O[C@H](CO)[C@@H](OC(=O)Nc2ccc(Oc3ccccc3)cc2)[C@H](OC(=O)Nc2ccc3c(c2)OCO3)[C@@H]1OC(=O)Nc1ccc2c(c1)OCO2,0.0248
6,COCCOC(=O)N1C(=O)[C@@]2(c3ccccc31)[C@H](C(=O)N1CCc3cc(OC)c(OC)cc3C1)[C@H]1C(=O)O[C@H](c3ccccc3)[C@H](c3ccccc3)N1[C@@H]2c1ccc(O)cc1,0.0129
7,CCCCC(=C=CC[C@@H](O)c1cccc(OCCO)c1)C[C@@H](O)c1ccccn1,-0.172
8,CCOC(=O)C[C@H]1[C@H](OC(=O)c2cc3ccccc3oc2=O)[C@@H](NC(=O)CC(C)C)c2cc(OCCCO)ccc2N1C(=O)c1ccccc1,-0.14
9,CC(C)(C)OC(=O)CC[C@@]1(C(=O)N2CCCCC2)N=C(c2ccc(OCCCO)cc2)O[C@@H]1c1ccccc1,-0.0659
10,Cc1ccc(S(=O)(=O)N2C[C@@H](C(=O)O)[C@H](Sc3ccccc3)C[C@H]2c2ccccc2)cc1,0.0456
11,O=C1[C@H]2C=C(Br)[C@H](C[C@@H]2OCCCCCCO)[C@@]12CO2,-0.0064
12,COc1ccc(C(=O)Nc2cccc(CN3C(=O)[C@]4(O[C@H](CCn5cc(CCO)nn5)[C@@H]([Si](C)(C)c5ccc(OC)cc5)[C@@H]4C)c4ccccc43)c2)cc1,-0.0142
13,C=C[C@H](C)[C@@H](OC(=O)Nc1ccc(SC)cc1)c1ccc(O)c2ccccc12,-0.0928
14,COCCOC(=O)N1C(=O)[C@@]2(c3cc(C#CC4(O)CCCCCC4)ccc31)[C@H](C(=O)Nc1nc3ccccc3s1)[C@H]1C(=O)O[C@H](c3ccccc3)[C@H](c3ccccc3)N1[C@@H]2c1ccccc1OCCO,-0.162
15,C=CCC(OC(C)=O)[C@@H]1[C@@H](N(Cc2ccc(-c3ccccc3)cc2)C(=O)Cc2ccc(F)cc2)c2cc(OCCCO)ccc2N1C(=O)c1ccc2ccccc2c1 (stereo not given in full),0.0251
16,CN(C)CCCC[C@@H]1NC(=O)[C@H]2C[C@@H](C(=O)NCCCCCN)[C@@H](c3cccc(OCCO)c3)N2C1=O,0.41
17,C=CC[C@]1(C(=O)NCc2ccccc2)N=C(c2ccc(OCCCO)cc2)O[C@H]1c1ccccc1CN=[N+]=[N-],-0.104
18,O=C(CS)NCCCCCNC(=O)[C@@H]1C[C@@H]2C(=O)NCC(=O)N2[C@@H]1c1ccc(O)cc1,-0.213

row,Compound,composite z-score
1,C=CCC(OC(C)=O)[C@@H]1[C@@H](N(Cc2ccc(-c3cccc(C(F)(F)F)c3)o2)C(=O)c2cccc3ccccc23)c2cc(OCCCO)ccc2N1C(=O)Cc1ccc2ccccc2c1 (stereo not given in full),-0.102
2,C=CCC(OC(C)=O)[C@@H]1[C@@H](N(Cc2ccc(-c3cccc(C(F)(F)F)c3)o2)C(=O)Cc2ccc(OC)cc2)c2cc(OCCCO)ccc2N1C(=O)c1ccc2ccccc2c1 (stereo not given in full),-0.131
3,CC(C)CN1C(=O)[C@@]2(c3ccc([N+](=O)[O-])cc3)CC(=O)N(C3CCCCC3)[C@@H]2c2ccc(CO)cc21,-0.0241
4,O=C1C2C=CC(C(O)C=Cc3ccc([N+](=O)[O-])cc3)N(n3cnnc3)C2C(=O)N1Cc1ccccc1 (stereo not given),0.02
5,O=C1O[C@H](c2ccccc2)[C@H](c2ccccc2)N2[C@H]1[C@@H](C(=O)NC[C@H](O)c1ccccc1)[C@]1(C(=O)Nc3ccc(C#CC4=CCCCC4)cc31)[C@H]2c1ccccc1OCCO,-0.0614
6,O=C1NC(=O)C2C1C=CC(C(O)c1ccc(I)cc1)N2Nc1ccc(Cl)cc1Cl (stereo not given),0.127
7,CC(C)CCC[C@@H](C)[C@H]1CC[C@@]2(C)C3=C(CC[C@]12C)[C@@]1(C)CC[C@H](OC(=O)c2ccc(C(F)(F)F)nc2)C(C)(C)C1CC3 (stereo not given in full),-0.17
8,CC(C)(C)OC(=O)CC[C@]1(C(=O)NCCN2CCOCC2)COC(c2ccc(OCCCO)cc2)=N1,-0.0995
9,CN1C(=O)C2C=CC(C(O)c3ccccc3)N(N3CCCCC3)C2C1=O (stereo not given),0.0521
10,CC[C@@H]1C=C(C(=O)O)[C@H](c2cccc3ccccc23)N1S(=O)(=O)c1ccc(C)cc1,0.0477
11,C=CCNC(=O)[C@H]1[C@@H]2C(=O)O[C@@H](c3ccccc3)[C@@H](c3ccccc3)N2[C@@H](c2ccc(OCCO)cc2)[C@]12C(=O)Nc1ccc(C#CCC(C(=O)OC)C(=O)OC)cc12,0.0022
12,C=CCN1Cc2ccccc2[C@@H]2OC(c3ccc(OCCCO)cc3)=N[C@]2(CCS(=O)(=O)c2ccccc2)C1=O,-0.0664
13,C[N+](C)(C)CCCC[C@@H]1NC(=O)[C@H]2C[C@@H](C(=O)NCCCCCCNC(=O)CS)[C@@H](c3ccc(O)cc3)N2C1=O,-0.0764
14,CC(=O)Nc1cc(Br)ccc1C(=O)NCc1ccccc1,-0.123
15,O=C1C2C=CC(C(O)c3ccc4c(c3)OCO4)N(Nc3ccc([N+](=O)[O-])cc3)C2C(=O)N1c1ccccc1 (stereo not given),-0.104
16,COc1ccc(C(O)C2C=CC3C(=O)N(C)C(=O)C3N2N(c2ccccc2)c2ccccc2)c2ccccc12 (stereo not given),-0.0017
17,COc1cc2c(cc1O)C=[N+](Cc1cc3c(cc1Br)OCO3)CC2,-0.126
